Activity calls are given as the source filed them.
Columns and labels:
[1] = adipocyte viability effects, profiling panel, cell-based, 3T3-L1 adipocytes, calcein-AM fluorescence, 48 h, basal (AID 1163); conditions: 3T3-L1 adipocytes viability, higher = more signal
[2] = HepG2 cell viability effects, profiling panel, calcein-AM fluorescence, 48 h, basal (AID 1164); conditions: higher = more signal
[3] = MM1S cell viability effects, profiling panel, calcein-AM fluorescence, 48 h, basal (AID 1165); conditions: higher = more signal;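 further: viability of MM1S multiple myeloma cells under basal unstimulated conditions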
[4] = basal RPMI8226 viability, no added stimulus, profiling panel, cell-based, calcein-AM fluorescence, 48 h, PK04 Diversity Set (AID 1166); conditions: RPMI8226 myeloma viability, higher = more signal;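 further: cells grown under basal conditions without added stimulus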
[5] = basal HepG2 mitochondrial membrane potential changes, profiling panel, cell-based, JC-1 fluorescence, 24 h, 100 nL compound (AID 1167); conditions: higher = more signal
[6] = basal 3T3-L1 adipocyte mitochondrial potential changes, profiling panel, cell-based, JC-1 fluorescence, 3T3-L1 adipocytes, 24 h, 100 nL compound (AID 1168); conditions: JC-1 mitochondrial fluorescence, higher = more signal, called active from +8 up or from −8 down
[7] = basal RPMI8226 mitochondrial membrane potential changes, profiling panel, cell-based, JC-1 fluorescence, 24 h, 100 nL compound (AID 1169); conditions: RPMI8226 myeloma, JC-1 mitochondrial potential fluorescence, higher = more signal
[8] = basal MM1S mitochondrial membrane potential changes, profiling panel, cell-based, JC-1 fluorescence, 24 h, 100 nL compound (AID 1170); conditions: higher = more signal
[9] = A549 lung cancer cell viability effects, profiling panel, resazurin fluorescence, 24 h, PK04 Diversity Set (AID 1171); conditions: higher = more signal, called active from +8 up or from −8 down
[10] = HepG2 liver cancer cell viability effects, profiling panel, resazurin fluorescence, 24 h, PK04 Diversity Set (AID 1172); conditions: higher = more signal
[11] = basal S. cerevisiae growth modulation, no modifier, primary screen, OD600, strain BY4716, 24 h, basal condition (AID 1173); conditions: OD600, 24 h, higher = more signal, called active from +8 up or from −8 down
[12] = MM1S myeloma cell viability, profiling panel, resazurin fluorescence, basal, 24 h, PK04 Diversity Set (AID 1174); conditions: higher = more signal, called active from +8 up or from −8 down;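 further: MM1S multiple myeloma cell line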
[13] = biological target: Dihydroorotate dehydrogenase (quinone), mitochondrial (Plasmodium falciparum (isolate 3D7)) (UniProt Q08210); test: PfDHODH enzyme inhibitors, primary screen, biochemical, C-terminal His tag, absorbance 600 nm (AID 1175); conditions: DCIP absorbance 600 nm, higher = more signal, called active from +8 up or from −8 down;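 further: recombinant parasite enzyme with a five histidine tag at its C terminus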
Chain of Dihydroorotate dehydrogenase (quinone), mitochondrial (Plasmodium falciparum (isolate 3D7)) (Q08210 whole entry, looked up): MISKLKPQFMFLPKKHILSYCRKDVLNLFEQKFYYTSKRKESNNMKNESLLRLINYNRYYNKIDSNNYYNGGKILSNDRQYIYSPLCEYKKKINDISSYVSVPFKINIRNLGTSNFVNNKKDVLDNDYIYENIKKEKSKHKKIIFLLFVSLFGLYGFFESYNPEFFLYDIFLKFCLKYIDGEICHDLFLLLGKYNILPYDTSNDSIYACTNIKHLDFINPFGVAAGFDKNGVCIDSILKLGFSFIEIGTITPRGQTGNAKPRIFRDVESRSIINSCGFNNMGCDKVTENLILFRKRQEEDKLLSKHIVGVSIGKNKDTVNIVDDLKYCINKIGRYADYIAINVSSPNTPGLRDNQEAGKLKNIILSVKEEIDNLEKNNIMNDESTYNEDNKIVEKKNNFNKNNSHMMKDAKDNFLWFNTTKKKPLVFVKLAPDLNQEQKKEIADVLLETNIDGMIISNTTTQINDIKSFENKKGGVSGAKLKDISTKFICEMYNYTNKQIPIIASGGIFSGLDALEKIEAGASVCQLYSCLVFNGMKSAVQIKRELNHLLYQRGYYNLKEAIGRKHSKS

[14] = S. cerevisiae RM11-1a growth modifiers, primary screen, strain RM11-1a, OD600, basal, 24 h (AID 1177); conditions: OD600, 24 h, higher = more signal, called active from +8 up or from −8 down;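 further: cultures grown under basal conditions with no added stressor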
[15] = E. coli acrAB mutant growth effects, primary screen, E. coli filamentation inducers, strain DRC39, OD650, 24 h (AID 1178); conditions: higher = more signal, called active from +8 up or from −8 down;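 further: growth measured as culture turbidity by optical density at 650 nm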
[16] = E. coli acrAB mutant growth effects, primary screen, E. coli filamentation inducers, strain DRC39, OD650, 48 h (AID 1179);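 further: screen aims at cell division blockers that make cells filament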; conditions: E. coli DRC39 delta-acrAB growth, higher = more signal, called active from +8 up or from −8 down
[17] = RPMI8226 myeloma cell viability, profiling panel, resazurin fluorescence, basal, 24 h, PK04 Diversity Set (AID 1180); conditions: higher = more signal;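 further: RPMI8826 multiple myeloma cell line at 5000 cells per well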
[18] = biological target: E3 ubiquitin-protein ligase XIAP (Homo sapiens) (UniProt P98170); test: XIAP binders, primary screen, biophysical, small-molecule microarray, fluorescence 635 nm (AID 1181); conditions: small-molecule microarray binding, higher = more signal;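 further: score merges 667 nm emission and signal to noise over triplicate slides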
Chain of E3 ubiquitin-protein ligase XIAP (Homo sapiens) (P98170 whole entry, looked up): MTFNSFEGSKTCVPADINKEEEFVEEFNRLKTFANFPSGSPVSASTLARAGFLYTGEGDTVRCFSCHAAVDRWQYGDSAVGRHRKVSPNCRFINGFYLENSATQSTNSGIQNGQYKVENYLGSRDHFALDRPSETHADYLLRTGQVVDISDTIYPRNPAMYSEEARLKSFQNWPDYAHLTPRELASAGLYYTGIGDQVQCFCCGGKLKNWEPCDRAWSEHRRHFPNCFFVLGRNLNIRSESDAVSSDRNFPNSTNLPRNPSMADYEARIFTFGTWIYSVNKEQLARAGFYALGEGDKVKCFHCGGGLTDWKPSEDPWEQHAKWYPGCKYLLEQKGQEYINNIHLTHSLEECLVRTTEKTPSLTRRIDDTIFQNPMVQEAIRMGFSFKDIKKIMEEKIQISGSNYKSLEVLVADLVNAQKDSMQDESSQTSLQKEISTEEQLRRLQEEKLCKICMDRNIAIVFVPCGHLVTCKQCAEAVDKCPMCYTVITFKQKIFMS

[19] = system: XIP peptide (Xip251-270) binding; test: small-molecule binders of XIP peptide, primary screen, biochemical, small-molecule microarray, fluorescence 635/667 nm, 0.1 µg/mL protein (AID 1182); conditions: fluorescent protein binding, 635 nm, higher = more signal, called active from +8 up or from −8 down
XIP peptide (Xip251-270) = test: small-molecule binders of XIP peptide, primary screen, biochemical, small-molecule microarray, fluorescence 635/667 nm, 0.5 µg/mL protein (AID 1183); conditions: small-molecule microarray binding, fluorescence 635 nm; higher = more signal

SMILES | z-score [1] | z-score [2] | z-score [3] | z-score [4] | z-score [5] | z-score [6] | z-score [7] | z-score [8] | z-score [9] | z-score [10] | z-score [11] | z-score [12] | composite z-score [13] | z-score [14] | z-score [15] | z-score [16] | z-score [17] | composite z-score [18] | composite z-score [19] | composite z-score (XIP peptide (Xip251-270))
C=C(COC)/C(=C/C[C@H](OC(C)=O)c1ccc(CO)o1)c1cnc2ccccc2c1 | 0.788 | -0.957 | -1.42 | -0.182 | 0.117 | 0.411 (inactive) | 0.624 | -0.271 | 0.445 (inactive) | 0.441 | -1.24 (inactive) | 1.04 (inactive) | -7.31 (inactive) | -0.819 (inactive) | 1.48 (inactive) | 0.383 (inactive) | 0.981 | 0.292 | 1.5 (inactive) | 0.807
CC(C)CCC[C@@H](C)[C@H]1CC[C@@]2(C)C3=C(CC[C@]12C)[C@@]1(C)CC[C@H](OC(=O)CCl)C(C)(C)C1CC3 (stereo not given in full) | 0.155 | 1.17 | 0.405 | 0.895 | 1.58 | -0.207 (inactive) | -0.493 | 1.07 | 0.96 (inactive) | 1.16 | -0.795 (inactive) | 0.33 (inactive) | 0.141 (inactive) | -0.249 (inactive) | 2.93 (inactive) | 1.59 (inactive) | 0.444 | 0.106 | 0.133 (inactive) | 0.174
CCCCCCC#C[Si](O[C@H](c1ccccc1)c1cn(Cc2ccccc2)nn1)(C(C)C)C(C)C | 0.28 | -0.316 | 0.163 | 0.0412 | 6.57 | 2.09 (inactive) | 0.548 | -0.198 | 4.71 (inactive) | 2.52 | -0.382 (inactive) | 2.12 (inactive) | 0.337 (inactive) | -0.486 (inactive) | 2.12 (inactive) | 1.36 (inactive) | 2.68 | -0.0368 | 0.663 (inactive) | -0.15
C=CC[C@@H](OC(=O)Nc1ccc(SC)cc1)c1ccc(OCCO)cc1 | 0.344 | -0.0505 | -0.2 | 0.0111 | -2.22 | 0.812 (inactive) | 0.561 | -0.774 | 0.364 (inactive) | 0.537 | -5.16 (inactive) | 0.822 (inactive) | -1.13 (inactive) | -0.0086 (inactive) | 1.28 (inactive) | 0.899 (inactive) | 0.301 | -0.0773 | 1.08 (inactive) | -0.689
CC(C)N1C(=O)c2ccccc2[C@@H](C(=O)NCc2ccccc2)[C@@H]1c1ccc(CO)cc1 | 1.05 | -0.179 | -0.601 | 0.0541 | 0.617 | -0.0455 (inactive) | 0.115 | -0.251 | 1.05 (inactive) | 0.595 | 0.25 (inactive) | 1.51 (inactive) | 0.578 (inactive) | 1.49 (inactive) | 0.541 (inactive) | 0.169 (inactive) | 1.01 | -0.0095 | 0.482 (inactive) | -0.988
NCCCCCNC(=O)[C@H]1C[C@H]2C(=O)NCC(=O)N2[C@H]1c1ccc(O)cc1 | 1.46 | -0.252 | -0.249 | 0.502 | 0.848 | -0.36 (inactive) | -0.806 | 0.231 | 0.518 (inactive) | -1.2 | 0.375 (inactive) | 0.352 (inactive) | -0.0658 (inactive) | 0.774 (inactive) | 0.172 (inactive) | 0.214 (inactive) | 1.18 | -0.0918 | 1.28 (inactive) | 0.57
NC(=O)N1C(=O)C2C(C1=O)C1C=C(c3ccc(CO)cc3)C2C(C2CC2)N1Cc1cc2c(cc1Br)OCO2 (stereo not given) | 1.32 | -0.282 | -0.767 | -1.11 | 1.26 | 1.44 (inactive) | -0.3 | 0.463 | 0.761 (inactive) | 0.627 | -3.17 (inactive) | 0.814 (inactive) | -0.692 (inactive) | -1.02 (inactive) | 1.36 (inactive) | 0.422 (inactive) | 0.298 | -0.143 | 1.06 (inactive) | -0.673
CC(C)(C)OC(=O)CC[C@]1(C(=O)NCc2ccccc2)N=C(c2ccc(OCCCO)cc2)O[C@H]1c1ccccc1N=[N+]=[N-] | 2.99 | -0.957 | -0.369 | -1.52 | 2.24 | 2.6 (inactive) | -0.578 | -0.669 | -0.413 (inactive) | 0.384 | 0 (inactive) | -0.439 (inactive) | 1.18 (inactive) | 0.892 (inactive) | 3.14 (inactive) | 1.08 (inactive) | -0.2 | -0.0095 | 0.735 (inactive) | 0.725
C=CCC(OC(C)=O)[C@@H]1[C@@H](N(Cc2ccc(-c3ccccc3)cc2)C(=O)c2ccc(-c3ccccc3)cc2)c2cc(OCCCO)ccc2N1C(=O)c1ccc(-c2ccccc2)cc1 (stereo not given in full) | 0.948 | 0.623 | 0.787 | 0.18 | 2.74 | 0.111 (inactive) | -0.176 | -0.0803 | 1.4 (inactive) | 1.46 | -0.435 (inactive) | 1.4 (inactive) | 0.169 (inactive) | -0.738 (inactive) | 1.34 (inactive) | 0.995 (inactive) | 0.899 | -0.0102 | -0.959 (inactive) | -0.58

— PubChem BioAssay
